# Reference: the OligoGym collection
# Target: DTX1
# Test: pooled miR-30 sensor sort-seq; sequence = guide strand
# Conditions: shRNA
row,Sequence,sensor-assay potency score (higher = more potent)
1,TGCTTCTTCTTGGTCTTGCGGC,-0.99
2,TGAGGTTGGATCCAAACTCGGT,-0.565
3,TCTAGGTAGCTAGCGTCCGGGT,-1.53

# Target: DTX3L
# Test: as above
# Conditions: shRNA
row,Sequence,sensor-assay potency score (higher = more potent)
1,TAAAGAGACACATTCTTGCTTC,0.883
2,TTGGAAGTCACCACACACCTTC,0.463
3,TTTTTCAACACTCTCTCCTTAG,-0.54
4,TATTCTTTCAATGTCTTGGAAG,-0.89
5,TTCCAGGGTATCTCTTTCCTGG,-0.87
6,TTCGATCTCTGATATCTCCTGT,0.612
7,TTTGTGGTGAATATCATTCCAA,-0.425
8,TTGTGGTGAATATCATTCCAAG,-1.27
9,TTGAGGTCTCGTGTTCTTCTTT,-0.195
10,TAGCTCTCCAGCTTCCTTCGTA,0.0161
11,TAGAACATACTGCTTCGCCTTT,-0.506
12,TTCGTCAACAAGTATTTGGTGC,0.16

# Target: DUSP22
# Test: as above
# Conditions: shRNA
row,Sequence,sensor-assay potency score (higher = more potent)
1,TTCACAGGAAGCAATCACGAGC,-0.769
2,ATACTGATGGACCTCATGCTTC,-1.22
3,ATATGTGTCACCTTGTTCTTGC,0.858
4,TTAGTTCTCAACATAAACATGA,-0.0599
5,TCTTCCTTCAGCCACTGCCGAT,-1.53
6,TTTCTTTGAAATGTCTTGTCAG,-0.0889
7,TACTTAAACTCTATGTTGCTTT,-0.452
8,AATATGTGTCACCTTGTTCTTG,-0.44
9,TTCTTTGAAATGTCTTGTCAGG,-0.54
10,TTAACGAAAACATAGAGCTTTC,-0.995

# Target: DUSP3
# Test: as above
# Conditions: shRNA
row,Sequence,sensor-assay potency score (higher = more potent)
1,TAGGCGATAACTAGCGTTGGGG,-0.821
2,TCGTTGAGATCCTGCACCGAGA,-1.55
3,ATTGGTGTTGACGTGCATGAAG,-1.24
4,TTGCCCACGTAGATCCGCGGGG,-0.843
5,TTCTGCCGCATCATGAGGTAGG,-0.351
6,TTCAGCACATGGGTGATGCCTA,-0.601
7,TGAGGTTGAACTCCTGTGTGTC,0.0433
8,TTCTTTTGAGCCAAAGCCTGGT,-0.51
9,TTGACGTCCATCTTCTGCCGCA,-0.0981
10,TTGTAGAAGTTGGCATTGGTGT,-0.415
11,TTGAACTCCTGTGTGTCGTTGG,0.854
12,ATTCTTTTGAGCCAAAGCCTGG,-1.5
13,TCAATGAAGTCGGCAGCCCTTT,-0.941
14,TTGGGGAGCGGCTATAACCTTC,-1.39
